In PubChem BioAssay (NCI):
About 83,000 compounds went through this panel and 20% of them were active in at least one assay; those are over-represented in the sample as a whole.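 Testing used 96-well plates and a 48-hour single-concentration exposure. Example: -40 means 40% of the starting cells died.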 Unmarked numbers belong to inactive results. Activity calls are given as the source filed them. The calls were made as follows: active = growth percent below 10; inactive = the rest.

system: MDA-MB-468 breast; assay: NCI-60 one-dose screen, 48 h (100 = growth as untreated, 0 = no growth, -100 = all killed); details: 10 µM unless noted

Structure (SMILES) | growth
COc1cc2nc(-c3ccc(Cl)cc3)cc(OCCCN3CCC(O)CC3)c2cc1OC | 52.9%
Clc1ccc2c(NCCCN3CCN(c4nc(N5CCOCC5)nc5ccccc45)CC3)ccnc2c1 | -74.3% (active)
O=C(OCc1ccc2c(Br)cc(Br)c(O)c2n1)c1cc2ccccc2[nH]1 | -73.2% (active)
